In all, about 370,000 compounds went through this assay and about 2,300 (0.62%) were called active.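 How the source made its calls: active means lowest replicate activation of at least 40%, so every replicate reaches that level; inactive means the rest.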 What follows is part of a selection rich in actives, with near analogues and random picks from the rest.
Experiment: GLuc luminescence reporter in INS-1E cells, primary screen for activators of glucose-dependent secretion of insulin (AID 743287);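 further: 0% = median of neutral control wells and 100% = median of IBMX positive control wells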
Settings: INS-1E GLuc reporter insulin secretion, 2-3 h, at 16.6 µM, stronger effect = higher value

activation, inactive:
COCCCNC(=S)N(Cc1ccccc1)Cc1ccc(F)cc1 -5.03%
Cc1ccccc1C(=O)NC(=S)NC1CC1 -11.6%
C[C@H]1CN([C@@H](C)CO)C(=O)c2cccc(NC(=O)Nc3ccc(C(F)(F)F)cc3)c2O[C@H]1CN(C)CC1CCCCC1 -0.988%
O=C(C[C@@H]1CC[C@@H](NC(=O)C2CC2)[C@@H](CO)O1)NCc1ccccc1Cl -6.27%
COc1cccc(NC(=O)N[C@H]2C=C[C@@H](CC(=O)Nc3ccc(-c4ccccc4)cc3)O[C@@H]2CO)c1 58.9%
CCCc1cc(=O)oc2c(C)c(OCC(=O)NCc3ccccn3)ccc12 11.9%
Cc1ccccc1S(=O)(=O)N1CC(=O)N2[C@H](CO)[C@@H](c3ccc(C#Cc4ccccc4)cc3)[C@H]2C1 -6.46%
CCC(=O)N1[C@@H](CO)[C@@H](c2ccc(C3=CCCC3)cc2)C12CN(C(=O)COC)C2 3.86%
O=C(Cc1cccnc1)N1CC(=O)N2[C@@H](CO)[C@@H](c3ccc(C#CC4CCCCC4)cc3)[C@@H]2C1 -3.29%
CCCNC(=O)N1C[C@@H](O)COC[C@H]2O[C@H](CC(=O)N3CCC(Cc4ccccc4)CC3)CC[C@@H]21 2.87%
Cc1nc(N2[C@H](CO)[C@H](c3ccccc3)[C@H]2CNCC2CCC2)sc1C 2.74%
CO[C@H]1CN(C)C(=O)c2ccc(NC(=O)C3CCCC3)cc2OC[C@H](C)N(C(=O)CC2CC2)C[C@@H]1C 8.95%
Cc1ccc(S(=O)(=O)Nc2ccc3c(c2)C(=O)N([C@@H](C)CO)C[C@@H](C)[C@@H](CN(C)S(=O)(=O)c2ccc(C)cc2)O3)cc1 -10.5%
O=C(C[C@@H]1CC[C@@H](NC(=O)c2ccc3c(c2)OCO3)[C@H](CO)O1)NCc1ccc(Cl)cc1 -2.44%
COc1cccc(CNC(=O)[C@@H]2[C@@H](CO)[C@@H]3Cn4c(ccc(-c5cccnc5)c4=O)[C@@H]3N2C)c1 -0.31%
CC(C)(C)C(=O)c1c(N)[nH]c(C(=O)c2ccccc2)c1-c1ccc(F)cc1 0.681%
CCCCCc1c(-c2ccc(OC)c(OC)c2)ncn1CCc1ccccc1OC -29.6%
COc1cccc(C#Cc2ccc([C@@H]3[C@H]4CN(C(=O)Cc5ccccc5)CC(=O)N4[C@H]3CO)cc2)c1 6.19%
C[C@H]1CN([C@@H](C)CO)C(=O)c2cc(NC(=O)Cc3cn(C)c4ccccc34)ccc2O[C@@H]1CN(C)Cc1ccc(Cl)c(Cl)c1 7.56%
O=C(CC(c1ccccc1)c1cc(Cl)ccc1O)NCCN1CCOCC1 (stereo not given) -15%
CCCCOC(=O)c1ccc(NC(c2ccc(C)cc2)P(=O)(OC)OC)cc1 (stereo not given) -63.4%
C[C@H]1CN([C@@H](C)CO)C(=O)c2cc(NC(=O)C3CCCCC3)ccc2O[C@H]1CN(C)S(=O)(=O)c1cn(C)cn1 17.4%
N#C[C@H]1[C@H](c2ccccc2)[C@@H](CO)N1C(=O)c1cccnc1 1.43%
Cc1ccc(NC(=O)C2CCN(S(=O)(=O)c3ccc4c(c3)NC(=O)CO4)CC2)cc1C -23%
O=C1N[C@H](c2ccccc2)COCc2cn(nn2)CC[C@@H]1Cc1ccc(Cl)cc1 5.93%
C[C@H]1CN([C@@H](C)CO)C(=O)c2cccc(NC(=O)Nc3ccc(F)cc3)c2O[C@H]1CN(C)S(=O)(=O)c1cn(C)cn1 6.95%
O=C1c2oc3ccccc3c(=O)c2C(c2cccc(O)c2)N1c1ccccn1 (stereo not given) -8.86%

activation, active:
COc1cccc2cc(-c3cc(=O)oc4cc(C)c(O)cc34)oc12 78.5%
Fc1c(F)c(C(F)(F)F)c(F)c(F)c1N1CCN(c2ccc3nnc(C(F)(F)F)n3n2)CC1 57%
C=CCn1c(SCc2ccccc2)nc2c1c(=O)[nH]c(=O)n2C 52%
O=C(CN1CCC(NC(=O)C2CC2)CC1)Nc1ccccc1[N+](=O)[O-] 96.7%
COCCNc1nc(N)c([N+](=O)[O-])c(N2CCCCCC2)n1 52.3%
COc1ccc(S(=O)(=O)N2CCOCC2)cc1NC(=O)COc1ccccc1 43.9%
C=CS(=O)c1sc(Cl)c(N2CCOCC2)c1[N+](=O)[O-] (stereo not given) 99.9%
O=C(COC(=O)c1cccc(Br)c1)Nc1cccc2c1C(=O)c1ccccc1C2=O 98%
